# In PubChem BioAssay AID488969 (Vanderbilt High Throughput Screening Facility, 2010):
# In all, about 110,000 compounds were measured (“z-score”: median about -0.1, highest 2% from about 2 on). Only a selection was taken, and the highest values are over-represented in it overall. The source made the active and inactive calls.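 How the source made its calls: active means z-score in the third read window above 3 or below -3; inactive means the rest.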
# Target: Metabotropic glutamate receptor 8 (Rattus norvegicus) (UniProt P70579)
# Sequence (P70579 whole entry, looked up): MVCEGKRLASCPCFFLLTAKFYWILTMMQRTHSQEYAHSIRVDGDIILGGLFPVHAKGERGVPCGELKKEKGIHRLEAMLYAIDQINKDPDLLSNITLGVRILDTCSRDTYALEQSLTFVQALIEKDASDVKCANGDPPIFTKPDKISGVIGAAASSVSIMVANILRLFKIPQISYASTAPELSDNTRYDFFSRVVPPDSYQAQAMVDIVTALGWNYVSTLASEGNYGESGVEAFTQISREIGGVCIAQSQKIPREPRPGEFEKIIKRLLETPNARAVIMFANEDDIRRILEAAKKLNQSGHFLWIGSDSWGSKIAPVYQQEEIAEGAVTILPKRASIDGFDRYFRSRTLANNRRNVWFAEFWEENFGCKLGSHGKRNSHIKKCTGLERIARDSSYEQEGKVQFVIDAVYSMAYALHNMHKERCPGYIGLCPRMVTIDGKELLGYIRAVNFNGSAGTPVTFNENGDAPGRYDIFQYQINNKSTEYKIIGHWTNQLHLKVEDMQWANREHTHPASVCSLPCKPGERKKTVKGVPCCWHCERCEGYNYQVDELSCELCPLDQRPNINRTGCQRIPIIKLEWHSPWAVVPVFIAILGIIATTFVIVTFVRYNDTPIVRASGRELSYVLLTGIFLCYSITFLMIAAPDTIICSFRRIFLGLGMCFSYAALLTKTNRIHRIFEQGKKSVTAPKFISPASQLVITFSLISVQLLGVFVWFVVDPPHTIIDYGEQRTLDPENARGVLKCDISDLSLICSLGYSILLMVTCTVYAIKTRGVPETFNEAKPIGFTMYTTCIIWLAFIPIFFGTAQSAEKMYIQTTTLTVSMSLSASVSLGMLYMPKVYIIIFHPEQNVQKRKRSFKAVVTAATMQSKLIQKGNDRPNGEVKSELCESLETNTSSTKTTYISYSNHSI
# Experiment: mGluR8 Gi/Go-coupled signaling modulation – cell-based, rat, thallium flux, HTS, primary screen (AID 488969)
# Details: HEK293 rat mGluR8, GIRK (G protein-gated inwardly rectifying potassium channel) thallium flux, FluoZin2; at 10 µM; stronger effect = higher value; submaximal glutamate (EC20) added with thallium
row,Compound,z-score
1,CCCCNC(=O)Cn1nc([N+](=O)[O-])c([N+](=O)[O-])c1C,-0.27
2,S=C(NCCN1CCOCC1)Nc1ccc(Cl)cc1,-0.102
3,CCCOc1ccc(C(=O)N2CCN(c3ccc(N)cc3Cl)CC2)cc1,-0.235
4,CCNC(=O)NC(=O)C(C)Sc1nc2cc(C(=O)OC)ccc2c(=O)n1-c1ccccc1 (centres undefined),0.204
5,COc1cc(NC(=O)CN(C)Cc2ccc(OC(F)F)cc2)c(C)cc1[N+](=O)[O-],-0.0913
6,COc1cc(C(=S)N2CCCCC2)ccc1O,0.0785
7,O=C(Cc1c[nH]c2ccccc12)NCc1ccc(Cl)cc1,0.348
8,COc1ccc(-n2c(SCC(=O)Nc3ccc(C(=O)O)cc3)nnc2-c2cccs2)cc1,0.0972
9,Cc1ccc(CNC(=O)Cc2csc(Nc3nc(=S)[nH]c4ccccc34)n2)cc1,10.7 (active)
10,C=CCNC(=O)COc1ccc(Br)cc1Cl,0.0502
11,Cc1sc(-n2c(C)cc(/C=C3\SC(=S)NC3=O)c2C)c(C#N)c1C,2.26
12,Cc1occc1C(=O)Nc1cccc(C(=O)O)c1,-0.0368
13,O=C(Nc1ccc2c(c1)OCO2)c1cc2nc(C3CC3)cc(C(F)(F)F)n2n1,-0.167
14,N#Cc1c(N2CCN(C(=O)c3ccco3)CC2)nc(-c2ccccc2)c2c1CCCC2,-0.665
15,CCOC(=O)c1cn(-c2ccccc2CO)c2c(F)c(F)c(F)cc2c1=O,-0.237
16,CC1(C)Cc2nc3[nH]c(=S)n(-c4ccccc4)c(=O)c3cc2CO1,-0.126
17,CCn1c(SCc2ccc(Cl)cc2)nnc1-c1ccccc1,3.4 (active)
18,COc1cccc(CNCCc2c[nH]c3ccccc23)c1OCc1ccc(F)cc1,2.04
19,CCc1ccc(/C=c2\s/c(=C\C(=O)C(C)(C)C)[nH]c2=O)cc1,7.24 (active)
20,Cn1c(=O)c2c(nc(SCC(=O)NCc3ccco3)n2C)n(C)c1=O,0.332
21,Cc1ccc(S(=O)(=O)NC2CCCC2)cc1C,-0.157
22,CC(C)=CC(=O)Nc1nnc(C)s1,0.00638
23,CCn1c(NC(=O)c2ccc(F)cc2)c2ccccc2nc1=O,0.0383

row,Compound,z-score
1,CN(c1cccc(NC(=O)c2ccccc2N(C)S(=O)(=O)c2ccccc2)c1)S(C)(=O)=O,-0.199
2,COc1cccc(-c2nc(Oc3cc(C)cc(C)c3)c3ccccc3n2)c1O,0.123
3,CCC(C)NC(=O)CSc1nc2c(sc3ccccc32)c(=O)n1CCCN1CCOCC1 (centres undefined),0.452
4,Cc1[nH]n2c(=O)cc(C(C)(C)C)nc2c1-c1ccccc1,4.43 (active)
5,CCOC(=O)CN1C(=O)C(C)(C)Oc2ccc(C(=O)Nc3ccccc3OC)cc21,2.42
6,COc1ccc(CNC(=O)c2cnc3n(c2=O)CCS3)cc1,-0.183
7,S=C(NCc1cccs1)Nc1cccc(Cl)c1,4.52 (active)
8,CC(=O)Nc1nc2ccccc2n1CCN(C)C,-0.911
9,CC1CCc2nn(CC(=O)N3CCN(C(=O)c4ccco4)CC3)cc2C1 (centres undefined),3.92 (active)
10,CC(CN1CCOCC1)OC(=O)C(C)(c1ccccc1)c1ccccc1 (centres undefined),0.383
11,CC(=O)Nc1cc2c(cc1NC(=O)Cn1nc(-c3ccc4c(c3)OCCO4)ccc1=O)OCCO2,-0.275
12,CCOCCCNC(=O)CCCOc1ccccc1,0.0157
13,CN1CCN(C(=O)c2ccccc2N(Cc2ccccc2)S(=O)(=O)c2ccccc2)CC1,-0.185
14,CCOc1ccc2cc(C(=O)c3ccccc3)c(=O)oc2c1,-0.201
15,CC(=O)c1cccc(N(CC(=O)Nc2cccnc2)S(C)(=O)=O)c1,0.179
16,CCN(C(=O)C1CCN(S(=O)(=O)c2cccc3nonc23)CC1)c1ccccc1,-0.39
17,Cc1ccccc1OCc1nnc(SCC(=O)N2CCc3ccccc32)n1C,-0.183
18,Cn1c(=O)c(C(=O)Nc2cccnc2)c(O)c2ccccc21,1.29
19,Cc1ccc(-n2c(SCC(=O)Nc3cccc(S(=O)(=O)NC4=NCCCCC4)c3)nc3ccccc3c2=O)cc1,-0.48
20,CCCCOc1ccc(NC(=O)C2CC=CCC2C(=O)O)cc1 (centres undefined),-0.0643
21,CC(=O)Nc1ccc(NC(=O)COC(=O)Cc2cccs2)cc1,-0.0463
22,COc1cc2cc(C#N)c(SCC(=O)N3CCOCC3)nc2cc1OC,0.593
23,O=C(Nc1ccc(Oc2ccc3ccccc3c2)cc1)c1ccco1,0.388

row,Compound,z-score
1,CCCc1nc(SCC(=O)c2ccccc2)c2c(=O)n(C)c(=O)n(C)c2n1,0.819
2,CCCCOc1ccc(C(=O)NNC(=S)NC(=O)CC)cc1,4.28 (active)
3,CC(=O)c1cnn(-c2cc(Oc3ccc(F)cc3)ncn2)c1C,0.354
4,Fc1ccccc1-c1nnc2c3ccccc3nc(N3CCOCC3)n12,-0.0489
5,C/C(=N\Nc1ccc([N+](=O)[O-])cc1[N+](=O)[O-])c1ccc(-n2nncc2C(C)(C)C)cc1,-2.37
6,O=C(NCCCN1CCCC1=O)c1ccccc1NS(=O)(=O)c1ccc(Br)cc1,-0.938
7,CC(=O)c1c(C)[nH]c(C(=O)CSc2ncnc3sc(-c4ccccc4)cc23)c1C,5.38 (active)
8,OCCCCNCc1ccc(OCc2ccc(Cl)cc2Cl)cc1,1.19
9,Cc1ccc(C(=O)N2CCN(c3ccc([N+](=O)[O-])c(N4CCOCC4)c3)CC2)cc1,-0.394
10,OCCCCNCc1ccc(OCc2ccccc2)cc1,0.0747
11,N=c1c2c(-c3ccccc3)c(-c3ccccc3)n(Cc3ccco3)c2ncn1CCN1CCOCC1,-0.19
12,Cc1nn(-c2ccccc2)c(N)c1C1(O)C(=O)N(C(C)C)c2ccccc21 (centres undefined),0.371
13,CC12CCC(C(=O)N(Cc3ccccc3)Cc3ccccc3)(OC1=O)C2(C)C (centres undefined),-0.0292
14,O=C(Nc1ccc(Br)cc1)C1CCC(=O)N1Cc1ccccc1Cl (centres undefined),4.3 (active)
15,CSCCC(NC(=O)c1ccccc1)C(=O)NC1CC1 (centres undefined),0.177
16,COc1ccc(CS(=O)(=O)/C(Cl)=C(/Cl)C(=O)Nc2ccc(OC)nc2)cc1,-0.34
17,Cc1ccccc1NC1=NC(=S)N(c2ccccc2)C12CCOC(C)(C)C2 (centres undefined),12.6 (active)
18,CC(C)N(CCNC(=O)C1CCN(S(=O)(=O)N2CCOCC2)CC1)Cc1ccccc1,0.267
19,CC(C)(C)N1CC2(c3ccccc3)CN(C(C)(C)C)CC(c3ccccc3)(C1)C2=O,1.19
20,O=C(NCC(=O)N(Cc1ccccc1)C(C(=O)NC1CCCC1)c1cccnc1)c1ccco1 (centres undefined),-0.0981
21,CC1CCCCC1NC(=O)COC(=O)c1ccc2c(c1Cl)C(=O)c1ccccc1C2=O (centres undefined),-0.0566
22,Cn1c(SCc2ccc(Br)cc2)nnc1-c1ccncc1,-0.143
23,Cc1nc2cc(Nc3nnc(-c4ccccc4)c4ccccc34)ccc2n1C,-0.174
